Results taken from the supplement of paper PMC10849652.
Targets with a hit are over-represented here; the source holds about 8,800 in all. About 0.5% of all pairs of compound and target were hits. A number with no mark means an inactive call.

How the values were obtained:
Assay in all cases: log2 fold change, soluble protein after heating vs DMSO (PISA); higher = thermal stabilisation; K562 lysate, 10 uM; active = over 0.2 and 3.5 SD of the protein, either way, in both replicates (recomputed)
erlotinib = compound: C#Cc1cccc(Nc2ncnc3cc(OCCOC)c(OCCOC)cc23)c1 [erlotinib]
Summary of the method: (§1)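 K562 pellets were dounce-homogenised in PBS pH 7.4 containing 1 mM MgCl2, and the crude extract, at 1 mg/mL protein, was exposed to 10 μM compound for 30 min. Aliquots were heated for 3 min across 48°C-58°C, pooled, brought to 0.5% NP-40 at 4°C and spun at 21,000xg for 90 min, with the supernatant taken as soluble protein. TMTpro 16plex LC-MS/MS with equalised channel sums quantified that protein. Values are log-two fold changes in thermal stability relative to solvent controls, taken from duplicates.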

[1] = compound: C1=CC(=CC=C1C2=NC3=C(N2)C=C(C=C3)C(=O)N)OC4=CC=C(C=C4)Cl
Summary of the method: as §1

[2] = compound: C1=CC2=NC=CN=C2C=C1/C=C/3\C(=O)NC(=O)S3
Summary of the method: as §1

[3] = compound: C1=CC=C(C=C1)C2=NC(=C(N2)C3=CC=NC=C3)C4=CC(=C(C=C4)Cl)O
Summary of the method: as §1

[4] = compound: C1CCN(C1)C(=O)NC2=CC=CC(=C2)NC3=NC=C(C(=N3)NCCC4=CN=CN4)Br
Summary of the method: as §1

[5] = compound: C1CN(CCC1(CC2=CC=C(C=C2)Cl)N)C3=NC=NC4=C3C=CN4
Summary of the method: as §1

IRAK-1-4 Inhibitor I = compound: C1COCCN1CCN2C3=CC=CC=C3N=C2NC(=O)C4=CC(=CC=C4)[N+](=O)[O-] [IRAK-1-4 Inhibitor I]
Summary of the method: as §1

ibrutinib = compound: C=CC(=O)N1CCC[C@@H](n2nc(-c3ccc(Oc4ccccc4)cc3)c3c(N)ncnc32)C1 [ibrutinib]
Summary of the method: as §1

[6] = compound: CC(=O)c1cnc2ccc(-c3cc(Cl)c(O)c(Cl)c3)nc2c1N[C@H]1CC[C@H](CN(C)C)CC1
Summary of the method: as §1

ralimetinib = compound: CC(C)(C)Cn1c(N)nc2ccc(-c3[nH]c(C(C)(C)C)nc3-c3ccc(F)cc3)nc21 [ralimetinib]
Summary of the method: as §1

[7] = compound: CC(C)(O)CC(=O)NCCn1ccc2ncnc(Nc3ccc(Oc4cccc(C(F)(F)F)c4)c(Cl)c3)c21
Summary of the method: as §1

[8] = compound: CC(C)C1=C2N=C(C=C(N2N=C1)NCC3=CC=CC=C3)NCCCCCCN
Summary of the method: as §1

[9] = compound: CC1=C(C(CC(=O)N1)C2=CC=C(C=C2)C(F)(F)F)C(=O)NC3=C(C=C4C(=C3)C=NN4)F
Summary of the method: as §1

[10] = compound: CC1=C(C2=C(C=C1)C(=O)C3=CC=CC=C3N2CCCN)C
Summary of the method: as §1

[11] = compound: CC1=C(C=C(C=C1)NC(=O)C2=CC(=CC=C2)C(C)(C)C#N)NC3=CC4=C(C=C3)N=CN(C4=O)C
Summary of the method: as §1

[12] = compound: CC1=C(C=C(C=C1)NC(=O)C2=CC(=CC=C2)N(C)C)NC(=O)C3=CC=C(C=C3)O
Summary of the method: as §1

[13] = compound: CC1=CC=C(C=C1)SC2=C3C=C(SC3=CN=C2)C(=O)N
Summary of the method: as §1

[14] = compound: C/C(=N\NC(=O)C1=CC(=CC=C1)S(=O)(=O)N2CCOCC2)/C3=C(C=CC(=C3)Cl)O
Summary of the method: as §1

[15] = compound: C1=CC2=C(C=CC(=C2)/C=C\3/C(=O)NC(=NCC4=CC=CS4)S3)N=C1
Summary of the method: as §1

[16] = compound: C1=CC=C2C(=C1)C3=NNC4=CC=CC(=C43)C2=O
Summary of the method: as §1

Chain of UniProt Q07866 (Q07866 whole entry, looked up): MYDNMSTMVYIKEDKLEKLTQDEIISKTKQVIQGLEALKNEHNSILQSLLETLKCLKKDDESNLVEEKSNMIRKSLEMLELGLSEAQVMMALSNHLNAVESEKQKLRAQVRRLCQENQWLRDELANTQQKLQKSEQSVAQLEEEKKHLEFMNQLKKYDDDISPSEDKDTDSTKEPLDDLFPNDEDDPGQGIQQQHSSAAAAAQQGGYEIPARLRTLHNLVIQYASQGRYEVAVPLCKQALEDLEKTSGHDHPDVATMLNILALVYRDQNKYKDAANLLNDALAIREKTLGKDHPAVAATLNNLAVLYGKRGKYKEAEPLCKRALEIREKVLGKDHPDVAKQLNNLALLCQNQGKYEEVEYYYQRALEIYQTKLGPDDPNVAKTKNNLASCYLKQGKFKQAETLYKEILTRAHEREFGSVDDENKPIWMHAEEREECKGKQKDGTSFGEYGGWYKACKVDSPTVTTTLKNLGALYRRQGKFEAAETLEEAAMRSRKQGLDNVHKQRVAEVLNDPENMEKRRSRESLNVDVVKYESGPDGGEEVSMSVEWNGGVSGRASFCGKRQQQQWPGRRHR
Chain of UniProt Q9UMN6 (Q9UMN6 whole entry, looked up): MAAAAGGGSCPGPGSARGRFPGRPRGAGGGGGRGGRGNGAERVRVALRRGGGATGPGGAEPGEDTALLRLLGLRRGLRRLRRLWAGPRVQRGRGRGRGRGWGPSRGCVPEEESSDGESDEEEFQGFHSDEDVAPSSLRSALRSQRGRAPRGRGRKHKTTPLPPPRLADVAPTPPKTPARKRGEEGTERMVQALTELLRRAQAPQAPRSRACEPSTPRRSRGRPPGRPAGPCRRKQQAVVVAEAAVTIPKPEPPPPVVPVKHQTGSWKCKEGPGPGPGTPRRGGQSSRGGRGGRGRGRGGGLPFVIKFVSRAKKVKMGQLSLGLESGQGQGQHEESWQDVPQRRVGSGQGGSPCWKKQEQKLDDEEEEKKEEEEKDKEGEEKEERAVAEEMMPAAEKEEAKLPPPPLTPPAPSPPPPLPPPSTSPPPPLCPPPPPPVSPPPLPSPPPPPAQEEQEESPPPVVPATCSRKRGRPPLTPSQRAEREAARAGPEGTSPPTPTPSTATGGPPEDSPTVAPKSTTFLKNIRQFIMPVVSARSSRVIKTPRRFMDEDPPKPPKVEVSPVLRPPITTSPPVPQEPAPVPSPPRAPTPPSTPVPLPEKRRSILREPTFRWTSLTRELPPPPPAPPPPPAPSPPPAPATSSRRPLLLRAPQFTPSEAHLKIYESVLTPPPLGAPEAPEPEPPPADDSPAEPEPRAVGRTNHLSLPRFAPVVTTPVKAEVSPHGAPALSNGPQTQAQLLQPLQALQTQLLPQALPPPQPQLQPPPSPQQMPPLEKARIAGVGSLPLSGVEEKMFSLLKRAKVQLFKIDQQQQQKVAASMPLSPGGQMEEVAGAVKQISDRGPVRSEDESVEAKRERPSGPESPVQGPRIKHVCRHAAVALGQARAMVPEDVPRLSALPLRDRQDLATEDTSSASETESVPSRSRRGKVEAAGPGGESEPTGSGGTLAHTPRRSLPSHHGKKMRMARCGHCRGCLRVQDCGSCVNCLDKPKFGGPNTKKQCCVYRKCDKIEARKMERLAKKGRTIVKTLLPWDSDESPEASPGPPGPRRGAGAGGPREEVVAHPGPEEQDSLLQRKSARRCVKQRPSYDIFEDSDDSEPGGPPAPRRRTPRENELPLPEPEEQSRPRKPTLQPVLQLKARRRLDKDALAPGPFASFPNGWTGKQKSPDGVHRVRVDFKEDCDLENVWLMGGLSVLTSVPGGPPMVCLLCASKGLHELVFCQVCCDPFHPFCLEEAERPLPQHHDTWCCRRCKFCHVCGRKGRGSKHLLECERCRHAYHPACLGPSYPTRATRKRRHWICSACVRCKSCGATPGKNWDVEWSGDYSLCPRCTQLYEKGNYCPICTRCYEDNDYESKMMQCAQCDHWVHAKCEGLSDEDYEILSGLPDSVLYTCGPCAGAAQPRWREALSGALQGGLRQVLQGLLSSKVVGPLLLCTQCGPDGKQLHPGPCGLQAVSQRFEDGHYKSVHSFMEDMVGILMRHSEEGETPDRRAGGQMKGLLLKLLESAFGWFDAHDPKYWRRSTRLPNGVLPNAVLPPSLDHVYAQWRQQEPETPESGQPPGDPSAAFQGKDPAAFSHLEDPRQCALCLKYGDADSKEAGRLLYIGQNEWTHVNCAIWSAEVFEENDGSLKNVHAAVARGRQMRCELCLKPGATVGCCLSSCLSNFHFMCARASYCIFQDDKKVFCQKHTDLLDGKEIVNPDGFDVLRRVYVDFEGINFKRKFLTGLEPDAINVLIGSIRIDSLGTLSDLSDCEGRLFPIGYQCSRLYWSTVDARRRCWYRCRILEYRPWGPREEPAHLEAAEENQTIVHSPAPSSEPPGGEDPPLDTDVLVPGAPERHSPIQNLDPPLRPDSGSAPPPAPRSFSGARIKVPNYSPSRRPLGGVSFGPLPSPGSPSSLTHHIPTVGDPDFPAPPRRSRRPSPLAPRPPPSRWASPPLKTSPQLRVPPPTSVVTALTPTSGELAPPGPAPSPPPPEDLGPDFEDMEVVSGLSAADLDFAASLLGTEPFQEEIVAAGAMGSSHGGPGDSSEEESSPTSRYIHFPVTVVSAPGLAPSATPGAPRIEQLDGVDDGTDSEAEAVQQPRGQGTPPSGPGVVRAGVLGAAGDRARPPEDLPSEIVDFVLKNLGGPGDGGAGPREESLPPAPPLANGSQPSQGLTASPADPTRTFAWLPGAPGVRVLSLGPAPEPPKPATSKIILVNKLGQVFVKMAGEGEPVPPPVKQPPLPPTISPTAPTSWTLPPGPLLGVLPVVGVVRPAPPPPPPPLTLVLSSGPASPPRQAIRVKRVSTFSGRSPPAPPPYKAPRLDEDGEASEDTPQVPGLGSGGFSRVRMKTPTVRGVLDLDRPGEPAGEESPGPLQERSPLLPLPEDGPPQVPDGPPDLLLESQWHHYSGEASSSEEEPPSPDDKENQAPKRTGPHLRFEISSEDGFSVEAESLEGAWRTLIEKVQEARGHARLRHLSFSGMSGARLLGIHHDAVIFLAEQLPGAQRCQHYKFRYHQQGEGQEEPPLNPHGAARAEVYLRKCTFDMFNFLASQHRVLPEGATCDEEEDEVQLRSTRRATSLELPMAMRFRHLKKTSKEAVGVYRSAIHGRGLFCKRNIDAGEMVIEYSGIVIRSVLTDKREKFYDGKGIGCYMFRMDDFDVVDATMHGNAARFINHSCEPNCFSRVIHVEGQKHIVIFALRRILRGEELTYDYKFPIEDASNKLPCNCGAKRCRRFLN
Chain of UniProt Q9BVG8 (Q9BVG8 whole entry, looked up): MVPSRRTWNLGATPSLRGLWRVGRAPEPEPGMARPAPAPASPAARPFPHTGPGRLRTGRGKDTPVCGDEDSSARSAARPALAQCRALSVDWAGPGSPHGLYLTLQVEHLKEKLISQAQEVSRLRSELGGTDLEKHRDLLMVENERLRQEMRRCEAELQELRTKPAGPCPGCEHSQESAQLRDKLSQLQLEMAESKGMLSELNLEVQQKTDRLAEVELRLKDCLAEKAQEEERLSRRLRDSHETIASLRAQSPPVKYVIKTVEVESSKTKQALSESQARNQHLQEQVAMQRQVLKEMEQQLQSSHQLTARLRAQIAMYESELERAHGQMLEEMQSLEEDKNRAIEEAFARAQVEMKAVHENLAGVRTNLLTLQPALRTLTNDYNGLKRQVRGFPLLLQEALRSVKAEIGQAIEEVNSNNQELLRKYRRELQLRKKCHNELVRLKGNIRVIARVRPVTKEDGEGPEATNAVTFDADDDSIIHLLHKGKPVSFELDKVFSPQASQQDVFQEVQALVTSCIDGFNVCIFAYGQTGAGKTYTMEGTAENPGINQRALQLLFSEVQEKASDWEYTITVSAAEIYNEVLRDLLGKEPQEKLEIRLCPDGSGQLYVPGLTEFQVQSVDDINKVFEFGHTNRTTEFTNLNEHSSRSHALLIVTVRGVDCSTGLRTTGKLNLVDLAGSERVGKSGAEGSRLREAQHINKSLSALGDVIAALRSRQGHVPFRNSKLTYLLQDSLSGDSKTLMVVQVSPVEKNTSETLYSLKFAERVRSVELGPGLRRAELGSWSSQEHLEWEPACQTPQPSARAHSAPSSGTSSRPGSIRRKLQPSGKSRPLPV
Chain of UniProt Q9BPZ7 (Q9BPZ7 whole entry, looked up): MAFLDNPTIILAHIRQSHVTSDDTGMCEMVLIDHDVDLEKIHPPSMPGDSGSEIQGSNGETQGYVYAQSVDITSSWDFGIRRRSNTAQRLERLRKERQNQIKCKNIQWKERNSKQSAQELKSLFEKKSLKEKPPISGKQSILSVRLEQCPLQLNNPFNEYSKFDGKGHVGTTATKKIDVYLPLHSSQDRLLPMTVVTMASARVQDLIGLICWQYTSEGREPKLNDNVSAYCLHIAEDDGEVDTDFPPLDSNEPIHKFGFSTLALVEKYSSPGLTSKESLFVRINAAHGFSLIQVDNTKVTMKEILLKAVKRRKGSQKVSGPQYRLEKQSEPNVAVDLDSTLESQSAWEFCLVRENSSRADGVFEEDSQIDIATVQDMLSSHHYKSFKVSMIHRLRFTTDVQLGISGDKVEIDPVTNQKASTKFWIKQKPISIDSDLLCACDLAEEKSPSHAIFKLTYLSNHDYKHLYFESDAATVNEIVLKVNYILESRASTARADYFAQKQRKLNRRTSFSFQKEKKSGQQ
Chain of UniProt O15243 (O15243 whole entry, looked up): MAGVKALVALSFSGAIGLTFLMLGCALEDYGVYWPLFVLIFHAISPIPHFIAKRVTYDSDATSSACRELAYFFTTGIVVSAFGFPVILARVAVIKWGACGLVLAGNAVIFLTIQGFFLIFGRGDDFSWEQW
Chain of UniProt Q16553 (Q16553 whole entry, looked up): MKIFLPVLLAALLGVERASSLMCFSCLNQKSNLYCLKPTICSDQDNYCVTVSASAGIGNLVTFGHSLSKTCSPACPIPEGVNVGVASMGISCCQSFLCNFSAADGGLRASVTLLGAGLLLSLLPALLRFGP

| Target | log2 fold change (erlotinib) | log2 fold change [1] | log2 fold change [2] | log2 fold change [3] | log2 fold change [4] | log2 fold change [5] | log2 fold change (IRAK-1-4 Inhibitor I) | log2 fold change (ibrutinib) | log2 fold change [6] | log2 fold change (ralimetinib) | log2 fold change [7] | log2 fold change [8] | log2 fold change [9] | log2 fold change [10] | log2 fold change [11] | log2 fold change [12] | log2 fold change [13] | log2 fold change [14] | log2 fold change [15] | log2 fold change [16] |
| --- | --- | --- | --- | --- | --- | --- | --- | --- | --- | --- | --- | --- | --- | --- | --- | --- | --- | --- | --- | --- |
| MED25 isoform 3 (UniProt Q71SY5) | 0.092 | 0.01 | -0.062 | -0.006 | 0.06 | 0.073 | 0.073 | -0.034 | 0.001 | -0.071 | 0.045 | -0.023 | 0.038 | -0.039 | 0.035 | 0.057 | 0.025 |  |  |  |
| KLC1 isoform 10 (UniProt Q07866) | 0.071 | -0.165 | 0.122 |  | 0.241 | -0.337 |  | 0.235 |  |  |  | -0.129 |  |  |  |  |  |  |  |  |
| LRP1 (UniProt Q07954) |  |  |  |  | -0.196 | -0.055 |  |  | -0.017 |  |  |  |  |  | 0.378 |  | -0.049 | 0.266 | -0.092 | -0.211 |
| MRPL27 (UniProt Q9P0M9) | -0.072 | 0.068 | -0.019 | 0.056 | 0.023 | 0.019 | -0.044 | -0.046 | -0.057 | 0.023 | -0.025 | 0.106 | 0.002 | -0.195 | -0.028 | 0.1 | 0.079 |  |  |  |
| LRRC7 (UniProt Q96NW7) |  |  | -0.108 | 0.065 | 0.02 | 0.067 | 0.048 | -0.081 | 0.026 | -0.115 | -0.073 |  |  | 0.041 | -0.062 | 0.09 | 0.086 | 0.042 | -0.493 (active) | 0.038 |
| LGALS3BP (UniProt Q08380) | -0.154 | 0.064 |  |  | 0.018 | -0.171 |  |  | 0.061 |  |  | 0 | 1.31 | 0.453 | -0.009 |  | 0 | 0.293 | 0.331 | -0.203 |
| MEX3A (UniProt A1L020) |  |  |  | -0.007 |  |  | 0.168 |  |  | -0.21 | -0.123 |  | -0.076 | 0.003 |  | -0.162 |  | 0.108 | -0.108 | -0.29 |
| KIFC3 isoform 6 (UniProt Q9BVG8) | 0.091 | 0.14 | 0.076 |  | -0.103 | 0.158 |  | 0 |  |  |  | 0.097 |  | -0.231 | 0.193 |  |  | 0.069 | 0.004 | -0.077 |
| MEGF8 (UniProt Q7Z7M0) | 0.045 | 0.016 | 0.013 | 0.075 | -0.116 | 0.071 | -0.36 (active) | 0 |  | -0.019 | -0.124 | -0.057 |  | 0.091 | 0.079 | 0.154 |  |  |  |  |
| MAP3K4 isoform 2 (UniProt Q9Y6R4) |  |  |  |  |  |  |  |  |  |  |  |  |  |  | -0.005 |  |  |  |  |  |
| LYN isoform 2 (UniProt P07948) | -0.161 | -0.093 |  | 0.132 | -0.035 | -0.385 | 0.493 |  |  | -0.104 | 0.106 | -0.061 | -0.432 | -0.226 | 0.333 | -0.008 |  |  |  |  |
| LRRC9 (UniProt Q6ZRR7) |  |  |  |  | -0.044 | -0.07 |  |  |  |  |  |  |  |  | 0.042 |  |  | -0.037 | 0.02 | -0.01 |
| KIF21A (UniProt H0YI78) | -0.064 | 0.088 | -0.015 |  |  |  |  | -0.187 | -0.073 |  |  | -0.006 | 0.107 | 0.017 |  |  | 0.031 |  |  |  |
| LY6E (UniProt Q16553) |  |  | -0.033 |  | -0.02 | 0.025 |  | -0.032 | 0.028 |  |  |  | -0.027 |  |  |  | -0.042 | -0.095 | 0.049 | -0.27 |
| MAPK7 (UniProt Q13164) | -0.1 | 0.012 |  |  | -0.057 | 0.032 |  |  | 0.388 (active) |  |  | 0.025 |  |  | -0.034 |  | -0.013 |  |  |  |
| LIMK1 (UniProt P53667) |  |  | 0.133 | -0.002 | 0.068 | -0.05 | 0.06 | 0.546 (active) | -0.04 | -0.125 | -0.161 |  | -0.067 | 0.026 | -0.085 | 0.059 | -0.148 | 0.114 | -0.088 | 0.029 |
| KIF3C (UniProt O14782) | 0.389 | -0.082 |  | 0.025 | 0.158 | 0.146 | -0.023 |  | -0.041 | -0.038 | -0.032 | -0.015 | 0.03 | -0.116 | -0.007 | 0.023 | 0.044 | 0.05 | -0.116 | -0.117 |
| LEPROT (UniProt O15243) | 0.176 | -0.116 | -0.02 | -0.064 | 0.122 | 0.045 | -0.036 | 0.005 | -0.273 | -0.034 | 0.054 | 0.267 |  |  | 0.181 | 0.016 | 0 |  |  |  |
| KIF18B (UniProt Q86Y91) |  |  |  |  | -0.117 | 0.033 |  |  | -0.157 |  |  |  |  | -0.022 | 0 |  | -0.121 |  |  |  |
| MAPKAP1 (UniProt Q9BPZ7) | -0.091 | -0.059 |  | 0.062 | 0.141 | -0.181 | -0.19 |  |  | -0.019 | 0 | -0.031 | -0.103 | 0.061 | 0.007 | -0.034 |  |  |  |  |
| KRAS (UniProt P01116) | -0.112 | 0.069 |  | -0.036 | -0.021 | -0.008 | 0.007 |  | 0.006 | -0.023 | 0.063 | -0.008 | -0.037 | 0.018 | -0.048 | 0.07 | -0.058 | 0.033 | -0.052 | -0.041 |
| LRPPRC (UniProt H7C3W8) |  |  |  |  |  |  |  |  |  |  |  |  |  |  |  |  |  | -0.13 | -0.053 | -0.3 |
| KMT2B (UniProt Q9UMN6) | -0.494 | -0.226 |  |  | -0.028 | -0.015 |  |  |  |  |  | 0.53 |  | -0.135 | -0.072 |  |  |  |  |  |
